Results filed as inconclusive are left out. Unmarked numbers belong to inactive results. Active and inactive are the calls of the source. The call rests on the fitted dose curve; in most records, active means well fitted cell-killing curve with a large enough effect; inconclusive means small, poorly fitted or top-dose-only effect, or effect the other way; inactive means no such curve, though single readings can be large or run the other way.
Test: Quantitative High-Throughput drug screen in 47 multiple myeloma cell lines against the NCATS MIPE library collection: FR4_PLB cell viability assay (AID 1918924; further: nearly all actives have a fitted effect of over 35% in size)
Details: FR4_PLB myeloma cells viability, CellTiter-Glo ATP, 48 h; series mostly up to 45.8 µM; viability (% of DMSO control): at the top concentration
Source text: PI: Beverly A. Mock Ph.D.
Laboratory of Cancer Biology and Genetics,
Center for Cancer Research, National Cancer Institute,
National Institute of Health, Bethesda, Maryland
Drug resistance and disease progression are common in multiple myeloma (MM) patients, underscoring the need for new therapeutic combinations. […] We hypothesized that effective combinations would reduce MYC expression and enhance p16 activity. […] These preclinical data identify potentially useful drug combinations for evaluation in drug-resistant MM and reveal potential mechanisms of combined drug sensitivity.
Described herein is the primary MIPE qHTS used to cherrypick compounds. Validated compounds were then further tested for potential synergistic activiy.
[1] Peat TJ, Gaikwad SM, Dubois W, Gyabaah-Kessie N, Zhang S, Gorjifard S, Phyo Z, Andres M, Hughitt VK, Simpson RM, Miller MA, Girvin AT, Taylor A, Williams D, D'Antonio N, Zhang Y, Rajagopalan A, Flietner E, Wilson K, Zhang X, Shinn P, Klumpp-Thomas C, McKnight C, Itkin Z, Chen L, Kazandijian D, Zhang J, Michalowski AM, Simmons JK, Keats J, Thomas CJ, Mock BA. Drug combinations identified by high-throughput screening promote cell cycle transition and upregulate Smad pathways in myeloma. Cancer Lett. 2023 Aug 1;568:216284. doi: 10.1016/j.canlet.2023.216284. Epub 2023 Jun 24. PMID: 37356470; PMCID: PMC10408729.
SEQUENCE No. (e.g., 1, 2, 3, etc.); […] (e.g., Cells, Incubation, Reagent, etc.); VALUE and DESCRIPTION.
1; Cells; 5 uL; white, solid bottom 1536-well Greiner assay plate.
2; Compounds; 23 nL; Kalypsis pin tool (Wako USA) equipped with a 1536-well pin head to transfer to the assay plates.
3; Incubation; 48 hours; 37C incubation.
4; Reagent;5uL; CellTiter Glo (Promega).
5; Detector; 425V; Luminescence; Viewlux PerkinElmer.
NOTES (numbers refer to Sequence numbers above)
1. The cell-based screening methods employed in this study were like those previously published. Briefly, the corresponding myeloma cell lines were screened in 1,536-well plates with 500 cells, 5-uL per well for inhibition of cell viability (assessed by measuring ATP levels with CellTiterGlo).
2. NCATS MIPE 4.0 library of approved and investigational drugs were added using the Kalypsis pin tool. Wells treated with DMSO only for 100% viability and media only wells for 0% viability were used as controls.
3. The assay plates were covered and incubated for 48 hours in a 37C, 5% CO2 incubator with controlled humidity.
4. After 48 hours, CellTilter-GloTM luminescent substrate mix (Promega) reagent was added to the assay plate and plates we incubated for 5 min at room temperature.
5. Signal was measured as median relative luminescence units on a ViewLux (PerkinElmer) multiplate reader.
[1] Heske CM, Davis MI, Baumgart JT, Wilson K, Gormally MV, Chen L, Zhang X, Ceribelli M, Duveau DY, Guha R, Ferrer M, Arnaldez FI, Ji J, Tran HL, Zhang Y, Mendoza A, Helman LJ, Thomas CJ. Matrix Screen Identifies Synergistic Combination of PARP Inhibitors and Nicotinamide Phosphoribosyltransferase (NAMPT) Inhibitors in Ewing Sarcoma. Clin Cancer Res. 2017 Dec 1;23(23):7301-7311. doi: 10.1158/1078-0432.CCR-17-1121. Epub 2017 Sep 12. PMID: 28899971; PMCID: PMC6636827.
Potency means the concentration at half of the fitted maximal effect.

Structure (SMILES) | Potency | viability (% of DMSO control)
CC(C=CC(=O)NO)=C[C@@H](C)C(=O)c1ccc(N(C)C)cc1 | 332 nM (active) | 
CC[C@H]1OC(=O)[C@H](C)[C@@H](O[C@H]2C[C@@](C)(OC)[C@@H](O)[C@H](C)O2)[C@H](C)[C@@H](O[C@@H]2O[C@@H](C)C[C@H](N(C)C)[C@@H]2O)[C@](C)(O)C[C@@H](C)C(=O)[C@H](C)[C@@H](O)[C@]1(C)O |  | 99.7%
N#Cc1ccc(COC[C@H]2O[C@@H](n3c(NCc4ccc(Cl)c(Cl)c4)nc4c(N)ncnc43)[C@@H](O)[C@@H]2O)cc1 | 13200 nM (active) | 
Nc1nc(=O)n([C@H]2CSC(CO)O2)cc1F (stereo not given in full) |  | 99.3%
CC(C)(O)[C@H]1CC[C@@](C)([C@H]2[C@@H](O)C[C@@]3(C)[C@@H]4C[C@H](O[C@@H]5O[C@H](CO)[C@@H](O)[C@H](O)[C@@H]5O)[C@H]5C(C)(C)[C@@H](O[C@@H]6OC[C@@H](O)[C@H](O)[C@@H]6O)CC[C@@]56C[C@@]46CC[C@]23C)O1 |  | 130%
Cn1cnc2c(F)c(Nc3ccc(Br)cc3F)c(C(=O)NOCCO)cc21 |  | 99.2%
O=C(CN1C(=O)C2(CCCC2)NC[C@H]1c1cc(F)cc(F)c1)Nc1ccc2c(c1)C[C@@]1(C2)C(=O)Nc2ncccc21 |  | 121%
CC(C)Oc1ccc(C(=O)N[C@H](CNC(=O)CN(C)C)Cc2ccc(-c3cn4cccc([C@H](C)O)c4n3)cc2)cc1Cl | 148 nM (active) | 
O=C(O)C(=O)Nc1cccc(C2=NN=N[N]2)c1 |  | 113%
CN(C)CC(=O)N1CCC(c2ccc(NC(=O)c3ncc(C#N)[nH]3)c(C3=CCCCC3)c2)CC1 |  | 115%
CN[C@H](CC(C)C)C(=O)N[C@H]1C(=O)N[C@@H](CC(N)=O)C(=O)N[C@@H]2C(=O)N[C@H]3C(=O)N[C@H](C(=O)N[C@H](C(=O)O)c4cc(O)cc(O)c4-c4cc3ccc4O)[C@H](O)c3ccc(c(Cl)c3)Oc3cc2cc(c3O[C@@H]2O[C@H](CO)[C@@H](O)[C@H](O)[C@@H]2O[C@H]2C[C@](C)(N)[C@H](O)[C@H](C)O2)Oc2ccc(cc2Cl)[C@H]1O |  | 109%
COC(=O)[C@@H]1CC2=CC(=O)CC[C@]2(C)[C@@]23O[C@@H]2C[C@@]2(C)[C@H](CC[C@@]24CCC(=O)O4)[C@@H]13 |  | 122%
OCCNC1CCCc2c1[nH]c1ccc(-c3ccccc3)cc21 (stereo not given) | 18700 nM (active) | 
CCC(C(=O)O)C1CCC(C)C(C(C)C(O)C(C)C(=O)C(CC)C2OC3(C=CC(O)[C@@]4(CC[C@](C)(C5CC[C@@](O)(CC)C(C)O5)O4)O3)C(C)CC2C)O1 (stereo not given in full) | 16600 nM (active) | 
Nc1ncn([C@@H]2O[C@H](CO)[C@@H](O)[C@@H]2O)c(=O)n1 | 4690 nM (active) | 
Cc1cnn(C)c1C(=O)Nc1cc(Nc2ccc3c(C=Cc4ccccn4)n[nH]c3c2)ccc1F | 20900 nM (active) | 
COc1cccc2c1C(=O)c1c(O)c3c(c(O)c1C2=O)C[C@@](O)(C(=O)CO)C[C@@H]3O[C@H]1C[C@H](N)[C@@H](O)[C@H](C)O1 | 743 nM (active) | 
Cc1ccc2nc(NCCN)c3ncc(C)n3c2c1 | 3320 nM (active) | 
Cc1cnc(Nc2ccc(CN3CCOCC3)cc2)nc1Nc1cccc(S(=O)(=O)NC(C)(C)C)c1 | 2640 nM (active) | 
O=C(O)CCCCCC(=O)NN=C1CCCC1 |  | 117%

Structure (SMILES) | Potency | viability (% of DMSO control)
CC(=O)N[C@H]1[C@@H]([C@H](O)[C@H](O)CO)OC(C(=O)O)=C[C@@H]1N=C(N)N |  | 120%
C[C@@H](Oc1ccc2[nH]nc(C=Cc3cnn(CCO)c3)c2c1)c1c(Cl)cncc1Cl | 26400 nM (active) | 
CS[C@H]1SC[C@@H]2C(=O)N(C)[C@H](C(C)C)C(=O)OC[C@H](NC(=O)c3cnc4ccccc4n3)C(=O)N[C@H](C)C(=O)N(C)[C@@H]1C(=O)N(C)[C@H](C(C)C)C(=O)OC[C@H](NC(=O)c1cnc3ccccc3n1)C(=O)N[C@H](C)C(=O)N2C | 4.2 nM (active) | 
C[C@H](NC(=O)C(C#N)=Cc1cccc(Br)n1)c1ccccc1 | 3720 nM (active) | 
O=C(CCCCCCC(=O)Nc1cccnc1)NO | 2350 nM (active) | 
O=C(NC1CC1)c1cccc(-c2ccc3c(NC(=O)C4CC4)n[nH]c3c2)c1 | 2090 nM (active) | 
CN[C@H]1[C@@H](O)[C@@H]2O[C@@H]3O[C@H](C)CC(=O)[C@]3(O)O[C@@H]2[C@@H](NC)[C@H]1O | 1660 nM (active) | 
C=C(C)[C@@H]1CC[C@]2(C)CC[C@]3(C)[C@H](CC[C@@H]4[C@@]5(C)CC[C@H](O)C(C)(C)[C@H]5CC[C@]43C)[C@@H]12 |  | 128%
CC(C)N1[N]C(=C2C=c3cc(O)ccc3=N2)c2c(N)ncnc21 | 296 nM (active) | 
Cn1cc(CNCC2CCN(c3ncc(C(=O)NO)cn3)CC2)c2ccccc21 | 26.4 nM (active) | 
Nc1ccc(C(=O)Nc2cccc(-c3nc(N4CCOCC4)c4oc5ncccc5c4n3)c2)cn1 | 18700 nM (active) | 
CC1(C)O[C@@H]2C[C@H]3[C@@H]4CCC5=CC(=O)C=C[C@]5(C)[C@@H]4[C@@H](O)C[C@]3(C)[C@]2(C(=O)CO)O1 |  | 123%
Nc1ccn(C[C@@H](CO)OCP(=O)(O)O)c(=O)n1 |  | 142% [at 23.2 µM]
CC[C@@]1([C@@H]2O[C@@H]([C@H]3O[C@@](O)(CO)[C@H](C)C[C@H]3C)C[C@H]2C)CC[C@H]([C@]2(C)CC[C@]3(C[C@H](O)[C@@H](C)[C@@H]([C@@H](C)[C@@H](OC)[C@H](C)C(=O)O)O3)O2)O1 | 812 nM (active) | 
CCOc1cc2ncc(C#N)c(Nc3ccc(OCc4ccccn4)c(Cl)c3)c2cc1NC(=O)C=CCN(C)C | 2350 nM (active) | 
OCc1ccccc1O[C@@H]1O[C@H](CO)[C@H](O)[C@H](O)[C@H]1O |  | 125%
N#CC(=Cc1ccc(O)c(O)c1)C(=O)NCc1ccccc1 | 5260 nM (active) | 
O=[N+]([O-])c1cn2c(n1)OC[C@@H](OCc1ccc(OC(F)(F)F)cc1)C2 |  | 127%
FC(F)c1nc2ccccc2n1-c1nc(N2CCOCC2)nc(N2CCOCC2)n1 | 743 nM (active) | 
CN1CCc2c(c3ccccc3n2Cc2ccc(C(=O)NO)cc2)C1 | 18700 nM (active) | 
